Source: the supplement of paper PMC9844399
Structures can show the parent of a compound that is named as a salt.

Test system: HeLa
Experiment: nuclear count per well, robust Z-score vs DMSO; higher = more cells (less toxicity)
Conditions: 10 µM; 6 h
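For MALAT1 nuclear FISH intensity, robust Z-score vs DMSO in this document: High-content confocal imaging of branched-DNA amplified FISH in 384-well plates, Hoechst-defined nuclei, score is well value minus plate DMSO median over DMSO robust SD, four wells per compound.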
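For nuclear count per well, robust Z-score vs DMSO in this document: Hoechst-stained nuclei counted by automated confocal imaging of four fields per well in 384-well plates, with the robust Z-score based on the per-plate DMSO median and robust SD.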

Row | SMILES | nuclear count per well
1 | Cc1nc(-c2ccc(OCC(C)C)c(C#N)c2)sc1C(=O)O [Febuxostat] | -0.407
2 | Cc1cc(C)nc(C)c1 [Collidine] | -0.214
3 | NS(=O)(=O)c1cc2c(cc1C(F)(F)F)NC(Cc1ccccc1)NS2(=O)=O (configuration not stated) [Bendroflumethiazide] | 1.08
4 | C[C@H]1c2cccc(O)c2C(=O)C2=C(O)[C@]3(O)C(=O)C(C(N)=O)=C(O)[C@@H](N(C)C)[C@@H]3[C@@H](O)[C@@H]21 | 0.141
5 | COC(=O)Nc1nc2cc(C(=O)c3cccs3)ccc2[nH]1 [Nocodazole] | -3.65
6 | CN(C)c1ccc(O)c2c1C[C@H]1C[C@H]3[C@H](N(C)C)C(O)=C(C(N)=O)C(=O)[C@@]3(O)C(O)=C1C2=O | 1.36
7 | Cc1ccc(N(CC2=NCCN2)c2cccc(O)c2)cc1 [Phentolamine mesylate] | 0.0958

Test system: HeLa
Experiment: MALAT1 nuclear FISH intensity, robust Z-score vs DMSO; higher = more nuclear MALAT1 lncRNA, active = -3 or less
Conditions: 10 µM; 6 h

Row | SMILES | MALAT1 nuclear FISH intensity
8 | CC(=O)[C@H]1CC[C@H]2[C@@H]3CCC4=CC(=O)CC[C@]4(C)[C@H]3CC[C@]12C [Progesterone] | -1.26 (inactive)
9 | c1ccc2c(-c3ccncc3)c[nH]c2c1 [Rockout] | -1.98 (inactive)
10 | CCCc1nc(C(C)(C)O)c(C(=O)O)n1Cc1ccc(-c2ccccc2-c2nnn[nH]2)cc1 [Olmesartan] | -0.895 (inactive)
11 | OC(c1cc(C(F)(F)F)nc2c(C(F)(F)F)cccc12)C1CCCCN1 (configuration not stated) | 3.94 (inactive)
12 | CCCCCC[C@@H]([C@@H](C)O)n1cnc2c(N)ncnc21 (racemic) | -1.31 (inactive)
13 | CCCN[C@H]1CCc2nc(N)sc2C1 [Pramipexole Dihydrochloride Monohydrate] | -0.69 (inactive)
14 | N=C(NCCCCCCNC(=N)NC(=N)Nc1ccc(Cl)cc1)NC(=N)Nc1ccc(Cl)cc1 [Chlorhexidine Dihydrochloride] | 1.34 (inactive)
15 | CNC(=O)[C@H](Cc1c[nH]c2ccccc12)NC(=O)[C@@H](CC(=O)NO)CC(C)C | -0.896 (inactive)
16 | CCOC(=O)[C@H](CCc1ccccc1)N[C@H]1CCc2ccccc2N(CC(=O)O)C1=O | -1.39 (inactive)
17 | CC1=C(/C=C/C(C)=C/C=C/C(C)=C\C(=O)O)C(C)(C)CCC1 [Isotretinoin (13-Cis-Retinoic Acid)] | -0.557 (inactive)
18 | CCN(CC)CCCC(C)Nc1ccnc2cc(Cl)ccc12 (configuration not stated) [Chloroquine Diphosphate] | -0.205 (inactive)
19 | COC(=O)[C@@H]1CC2=CC(=O)CC[C@]2(C)[C@@]23O[C@@H]2C[C@@]2(C)[C@@H](CC[C@@]24CCC(=O)O4)[C@H]13 [Eplerenone] | 1.14 (inactive)
20 | CCCc1nc(C)c2c(=O)nc(-c3cc(S(=O)(=O)N4CCN(CC)CC4)ccc3OCC)[nH]n12 [Vardenafil] | -1.12 (inactive)
21 | CC1(C)S[C@@H]2[C@H](NC(=O)Cc3ccccc3)C(=O)N2[C@H]1C(=O)O [Penicillin G Potassium (Benzylpenicillin)] | -0.0727 (inactive)
22 | C#C[C@]1(O)CC[C@H]2[C@@H]3CCC4=CC(=O)CC[C@@H]4[C@H]3C(=C)C[C@@]21CC [Etonogestrel] | 0.892 (inactive)
23 | CN(C)[C@@H]1C(O)=C(C(N)=O)C(=O)[C@@]2(O)C(O)=C3C(=O)c4c(O)cccc4[C@@](C)(O)[C@H]3C[C@@H]12 [Tetracycline] | -0.625 (inactive)
24 | CNC(=O)[C@H]1O[C@@H](n2cnc3c(NCc4cccc(I)c4)ncnc32)[C@H](O)[C@@H]1O | 2.19 (inactive)
25 | CCCC[C@@H](C=O)NC(=O)[C@H](CC(C)C)NC(=O)[C@H](CC(C)C)NC(C)=O [Calpain Inhibitor I] | 4.21 (inactive)
26 | CCCSc1ccc2[nH]c(NC(=O)OC)nc2c1 [Albendazole] | -0.252 (inactive)
27 | Fc1ccc([C@@H]2CCNC[C@H]2COc2ccc3c(c2)OCO3)cc1 | 1.58 (inactive)

Row | SMILES | MALAT1 nuclear FISH intensity
28 | C[C@@H](CN1CC(=O)NC(=O)C1)N1CC(=O)NC(=O)C1 [Dexrazoxane] | -0.509 (inactive)
29 | C#C[C@]1(O)CC[C@H]2[C@@H]3CCC4=CCCC[C@@H]4[C@H]3C(=C)C[C@@]21CC [Desogestrel] | -0.0225 (inactive)
30 | CCCCC[C@H](O)/C=C/[C@H]1[C@H](O)CC(=O)[C@@H]1C/C=C\CCCC(=O)O [Dinoprostone] | 0.586 (inactive)
31 | Fc1ccc(C(c2ccc(F)cc2)N2CCN(C/C=C/c3ccccc3)CC2)cc1 | 1.27 (inactive)
32 | CCN(CC)CCOc1ccc(C(=C(Cl)c2ccccc2)c2ccccc2)cc1 [Clomiphene citrate salt] | 1.13 (inactive)
33 | CNC[C@H](O)c1cccc(O)c1 [Phenylephrine] | 1.34 (inactive)
34 | C[C@]12CC[C@@H]3c4ccc(O)cc4C[C@@H](CCCCCCCCC[S+]([O-])CCCC(F)(F)C(F)(F)F)[C@H]3[C@@H]1CC[C@@H]2O (some centres not stated) [Fulvestrant] | -0.548 (inactive)
35 | OC(CCN1CCCCC1)(c1ccccc1)C1CC2C=CC1C2 (configuration not stated) | 0.944 (inactive)
36 | Cl.O=C([O-])c1ccc(-c2c3nc(c(-c4ccc(C(=O)O)cc4)c4nc(c(-c5ccc(C(=O)O)cc5)c5ccc([nH]5)c(-c5ccc(C(=O)[O-])cc5)c5ccc2[n-]5)C=C4)C=C3)cc1.[Mn+3] [MnTBAP chloride] | -0.439 (inactive)
37 | Nc1ccc(C(=O)O)c(O)c1 [4-Aminosalicylic Acid] | 0.552 (inactive)
38 | O=Nc1c(-c2c(O)[nH]c3ccccc23)[nH]c2ccccc12 [Indirubin-3'-monoxime] | -2.22 (inactive)
39 | CCCCCCCCCCCCCCOc1ccc(C(=O)O)o1 | 1.88 (inactive)
40 | COC(=O)c1ccc(O)cc1 [Methylparaben] | -0.359 (inactive)
41 | Cc1nc(-c2ccc(OCC(C)C)c(C#N)c2)sc1C(=O)O [Febuxostat] | 0.59 (inactive)
42 | Cc1cc(C)nc(C)c1 [Collidine] | 0.14 (inactive)
43 | NS(=O)(=O)c1cc2c(cc1C(F)(F)F)NC(Cc1ccccc1)NS2(=O)=O (configuration not stated) [Bendroflumethiazide] | -0.874 (inactive)
44 | C[C@H]1c2cccc(O)c2C(=O)C2=C(O)[C@]3(O)C(=O)C(C(N)=O)=C(O)[C@@H](N(C)C)[C@@H]3[C@@H](O)[C@@H]21 | 1.19 (inactive)
45 | COC(=O)Nc1nc2cc(C(=O)c3cccs3)ccc2[nH]1 [Nocodazole] | -0.638 (inactive)
46 | CN(C)c1ccc(O)c2c1C[C@H]1C[C@H]3[C@H](N(C)C)C(O)=C(C(N)=O)C(=O)[C@@]3(O)C(O)=C1C2=O | 0.55 (inactive)
47 | Cc1ccc(N(CC2=NCCN2)c2cccc(O)c2)cc1 [Phentolamine mesylate] | -0.844 (inactive)
